Test results taken from PubChem BioAssay (EPA / NIEHS).
Several values for one entry are separate records, joined by “and”; a condition that tells them apart may be missing. Equal values may be shown once. Activity calls are given as the source filed them. The calls were made as follows: active = hit-call score of the fitted dose curve at least 0.9, where 1 is the maximum; inactive = score below 0.9.

Read-out: Intercellular Adhesion Molecule 1 (ICAM1), ICAM1 (gene 3383)
Test: BSK_3C_ICAM1: BioMAP Diversity Plus: 3C Assay for Intercellular Adhesion Molecule 1 (ICAM1) Biomarker Activity (AID 2283003)
Conditions: primary human endothelial cells (HUVEC); actives raise or lower the signal
Procedure: BSK_3C is a cell-based, multiplexed-readout assay that uses umbilical vein endothelium, a human vascular primary cell, with measurements taken at 24 hours after chemical dosing in a 96-well plate.BSK_3C_ICAM1 is an assay component measured in the BSK_3C assay. It measures ICAM-1 antibody related to regulation of gene expression using ELISA technology.Data from the assay component BSK_3C_ICAM1 was analyzed into 1 assay endpoint. This assay endpoint, BSK_3C_ICAM1, was analyzed with bidirectional fitting relative to DMSO as the negative control and baseline of activity. Using a type of binding reporter, gain or loss-of-signal activity can be used to understand changes in the signaling as they relate to the gene ICAM1. Furthermore, this assay endpoint can be referred to as a primary readout, because this assay has produced multiple assay endpoints where this one serves a signaling function. To generalize the intended target to other relatable targets, this assay endpoint is annotated to the cell adhesion molecules intended target family, where the subfamily is Immunoglobulin CAM.
The levels of cell surface (or secreted, indicated by the prefix "s") biomarker endpoints were measured by ELISA. Overt cytotoxicity to cells in confluent adherent cultures (all systems other than the BT system) was assessed by measuring total protein levels using sulforhodamine B (SRB) staining in parallel cultures at the time of biomarker measurements, indicated as SRB endpoints. For proliferation assays for adherent cell types, individual cell types are cultured at sub-confluence and relative cell numbers quantified by SRB staining at time points optimized for each system (48 h: 3C and CASM3C systems; 72 h: BT and HDF3CGF systems; 96 h: SAg system). SRB was performed by staining cells with 0.1% SRB after fixation with 10% TCA and reading wells at 560 nm.Viability and proliferation of PBMC (T cells) was quantified by Alamar Blue reduction for the SAg and BT systems. For PBMC viability (referred to as PBMC Cytotoxicity within the assay endpoint names), cells were plated (75,000/well in a 96-well plate) and then chemical samples added for 1 h before addition of activators, SEB and TSST-1 (20 ng/mL final concentration each). Cells were incubated for 90 h. Then, Alamar Blue (20 uL/well) (Invitrogen, Cat DAL1100) was added for 6 h, and the plates were read with a fluorescence microplate reader at 546/580 nm (excitation/emission). For PBMC proliferation, cells were plated and activated as above but incubated for only 16 h prior to addition of Alamar Blue. Plates were read after 6 h.

SMILES | outcome | AC50
CSC(=O)c1cccc2nnsc12 | inactive | –
CCCOC(=O)NCCCN(C)C | inactive | –
c1ccc2[nH]c(-c3cscn3)nc2c1 | inactive | –
CCC(C)OC(=O)N1CCCCC1CCO (stereo not given) | inactive | –
C#CCOC(=O)[C@@H](C)Oc1ccc(Oc2ncc(Cl)cc2F)cc1 | inactive | –
O=C(c1ccccc1)C1CCCCC1 | inactive | –
S=C(S)NCCNC(=S)S.[Mn+2].[S-]C([S-])=NCCN=C([S-])[S-].[Zn+2] | inactive | –
CCCN(CCC)c1c([N+](=O)[O-])cc(C(F)(F)F)c(N)c1[N+](=O)[O-] | – | 36.8 µM (active)
C=CCOC(Cn1ccnc1)c1ccc(Cl)cc1Cl (stereo not given) | inactive | –
COC(=O)c1ccc(I)cc1S(=O)(=O)NC(=O)Nc1nc(C)nc(OC)n1 | inactive | –
c1ccc(Nc2ccccc2)cc1 | inactive | –
CC(C)CCCCCCc1ccc(O)cc1 | – | 11.2 µM (active)
CCCCC(CC)CN1C(=O)C2C3C=CC(C3)C2C1=O (stereo not given) | inactive | –
COc1nc(C)nc(NC(=O)NS(=O)(=O)c2ccccc2OCCCl)n1 | inactive | –
N[C@@H](Cc1cc(I)c(Oc2ccc(O)c(I)c2)c(I)c1)C(=O)O | inactive | –
O=C(Nc1ccc([N+](=O)[O-])cc1Cl)c1cc(Cl)ccc1O | – | 20 µM (active)
Cc1nn(C)c(Oc2ccccc2)c1C=NOCc1ccc(C(=O)OC(C)(C)C)cc1 | inactive | –
N#CSCSc1nc2ccccc2s1 | – | 6.48 µM (active) and 15.4 µM (active)
CC(C)(c1ccc(O)cc1)c1ccc(O)cc1 | inactive | –
COC(=O)c1ccccc1C(=O)O | inactive | –

SMILES | outcome | AC50
CCOC(=O)[C@H](C)Oc1ccc(Oc2nc3ccc(Cl)cc3o2)cc1 | inactive | –
CCOC(=O)COc1cc(-n2ncc(C(F)(F)F)c(C)c2=O)c(F)cc1Cl | inactive | –
CCCCCOC(=O)COc1cc(N2C(=O)C3=C(CCCC3)C2=O)c(F)cc1Cl | inactive | –
CCCOC(=O)c1ccc(C(=O)OCCC)nc1 | inactive | –
CCN(CC)C(=O)c1cccc(C)c1 | inactive | –
CCCCOC(=O)C(C)Oc1ccc(Oc2ccc(C(F)(F)F)cn2)cc1 (stereo not given) | inactive | –
S=C([S-])NCCNC(=S)[S-].[Mn+2] | inactive | –
CCOC(=O)C(C)Oc1ccc(Oc2cnc3cc(Cl)ccc3n2)cc1 (stereo not given) | inactive | –
COCCO | inactive | –
CCC(O)=C1C(=O)CC(C(=O)O)CC1=O (stereo not given) | inactive | –
CC(C)(C)[C@@H](O)[C@@H](Cc1ccc(Cl)cc1)n1cncn1 | inactive | –
COC(=O)CSc1cc(N=c2sc(=O)n3n2CCCC3)c(F)cc1Cl | inactive | –
O=C(O)C1(C(=O)Nc2ccc(Cl)cc2Cl)CC1 | inactive | –
CCCN(CCC)C(=O)SCC | inactive | –
CC(=O)[C@H]1CC[C@H]2[C@@H]3CCC4=CC(=O)CC[C@]4(C)[C@H]3CC[C@]12C | inactive | –
CCOC(=O)C(C)Oc1ccc(Oc2nc3ccc(Cl)cc3o2)cc1 (stereo not given) | inactive | –
O=C(O)c1ccccc1 | inactive | –
O=C(c1ccc(O)cc1O)c1ccc(O)cc1O | inactive | –
COC(=O)c1c(Cl)nn(C)c1S(=O)(=O)NC(=O)Nc1nc(OC)cc(OC)n1 | inactive | –
CCN(Cc1c(F)cccc1Cl)c1c([N+](=O)[O-])cc(C(F)(F)F)cc1[N+](=O)[O-] | inactive | –
